{"source": "the supplement of paper PMC6555819", "data": [{"tested_on": "RARg homodimer (NR concentration 270 nM)", "assay": "PBM binding z-score (relative to random genomic background probes); higher = stronger binding; sequences stand for … in GC…GCGATTGACAGCGTAGAATGAAGG", "summary_of_the_method": "(§1)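 Ligand-free nuclear receptor dimers were applied to custom Agilent 4×180K protein-binding microarrays whose double-stranded probes carried direct-repeat seeds, single-nucleotide variants, half-site ablations and random human genomic background sequences in 34-nt variable regions. Incubation lasted 1 h. Binding z-scores were computed against the random background probes from regression-normalized fluorescence.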", "values": [{"sequence": "CAAACTAGTTCAAAGGTCAAAGTCGAGCCAACCA", "PBM binding z-score": 6.13}, {"sequence": "ACTTACGGGTCAACGAGCTTATAGCACGCGTATA", "PBM binding z-score": 5.01}, {"sequence": "CCGACTGGGGCATAAGGTTAGCATAAGCCAGCCC", "PBM binding z-score": 0.69}, {"sequence": "CCGACTGGGGCATAAGGTTACCATGAGCCAGCCC", "PBM binding z-score": 0.826}, {"sequence": "ATATGTAGATTATCGGGTCATTCAGTTTGCGCAT", "PBM binding z-score": 1.35}, {"sequence": "GATACAGGGTCAAGGCCCGAGTACGCGTATTGAT", "PBM binding z-score": 5}, {"sequence": "ACTAGGAGGCCAAGTTTGGGTCACTCAAACAAAG", "PBM binding z-score": 2.56}, {"sequence": "GCTCGGAGGACAACGTCAGAGCTTTGTCCGTAGA", "PBM binding z-score": 0.158}, {"sequence": "TTAGCAAGGTGAAAGGTCGTTGATGCACGCCTTG", "PBM binding z-score": 1.75}, {"sequence": "ATCGAAATGTCGACGAGGTGAGTATACACCGTTT", "PBM binding z-score": 0.657}, {"sequence": "CGTCCAAGGTGAGAGAGGTCAGTGAATGCCGAGT", "PBM binding z-score": 3.7}, {"sequence": "CCTGCTAGGTCAATCGTCAGCTAAAGCAGCTCGC", "PBM binding z-score": 4.42}, {"sequence": "GCTTGTAGGTCAAGGTTAAGAAAGACTAAGCTAA", "PBM binding z-score": 5.18}, {"sequence": "TCTGCTAGGTGAACGATGGTCAGCTAATCTGCTA", "PBM binding z-score": 0.337}, {"sequence": "CGAACTAGGTCATTGACTGGACAGTGAATAGTAA", "PBM binding z-score": 4.26}, {"sequence": "TCCTATAGGTAAAGGTGAAAGTCGAACGATATGA", "PBM binding z-score": 1.3}, {"sequence": "CCAGACAGGTGGGAAGGTAACTCAGCCTCGATTA", "PBM binding z-score": -0.24}, {"sequence": "CCTACTGGGCCATTCAGAGGTCATAGATCATATG", "PBM binding z-score": 2.99}]}, {"tested_on": "RXRa DBDmut IVT, anti-RXR (DBD mutation: RXRa K156A/R161A, NR concentration 90 nM)", "assay": "PBM binding z-score (relative to random genomic background probes); higher = stronger binding; sequences stand for … in GC…GCGATTGACAGCGTAGAATGAAGG", "summary_of_the_method": "as §1", "values": [{"sequence": "CCTACAGGGTCAGCTAGGCCAGAGTAGGGACGGC", "PBM binding z-score": 1.01}, {"sequence": "GTATCAAGGTGAATAGGTCGTTGATGAGTAGGCG", "PBM binding z-score": 0.056}, {"sequence": "TATACAGGGTCAAAGGCCGGAGTACGAATGTCGA", "PBM binding z-score": 2.94}, {"sequence": "CCTCGGAGGACAGAACGTCAGAGCTGTCCGCTTT", "PBM binding z-score": -0.411}, {"sequence": "ATCTCTAGGTAAGACCCAGTTCAGTGAAGAACGC", "PBM binding z-score": 0.175}, {"sequence": "ACTTACGGGTCAACGAGGGTATAGCACGCGTATA", "PBM binding z-score": 2.4}, {"sequence": "TAGCGTAGGTCAGATCGGGCCAGTATACGCTATA", "PBM binding z-score": -0.899}, {"sequence": "GCTTACGGGTAAAAGGTTATAGCATGAATAGAAT", "PBM binding z-score": 0.423}, {"sequence": "TCTATTAGTTGACGGGCAACCGACGAGTCCGTTT", "PBM binding z-score": 1.46}, {"sequence": "CCCAGCAGGCCAGGGTCACTCAAGCATTTCGCTT", "PBM binding z-score": 0.022}, {"sequence": "CGTCCCAGGTCAGAGAGGTCAGTGAATGCCGAGT", "PBM binding z-score": 1.72}, {"sequence": "ACTAGCAAGCCAAGGGTCACTCAAGATTAGTCCG", "PBM binding z-score": 0.334}, {"sequence": "CAGACTGGGGCATAAGGTTACCATAAGCCAGCCC", "PBM binding z-score": 0.105}, {"sequence": "AGAACGAGGGCTATGAGTTGATAGCACGGGTGGC", "PBM binding z-score": -0.264}, {"sequence": "GCTTGTAGATCAAGGTTAAGATAGACTAAGCTAA", "PBM binding z-score": 0.0981}, {"sequence": "CCTAGCAGGCCAGGGTCACTCAAGCATTTCGCTT", "PBM binding z-score": 0.493}, {"sequence": "ATCTCTAGGCAAAAGTTCAGTGAATCCCGAGGAT", "PBM binding z-score": 0.479}, {"sequence": "ATCTCTAGGTAAAGATAGTTCAGAGAATGCAAAT", "PBM binding z-score": -0.136}, {"sequence": "CAAACTAGGTCACGGAAGGTCAAAGTCGAATGAC", "PBM binding z-score": 2.45}, {"sequence": "ATATGTAGGTTACGGGTCATTCAGGTTGGTTCGC", "PBM binding z-score": 1.69}, {"sequence": "ATCTCTAGCTAACAAGTTCAGTGAAAGAGAGGAC", "PBM binding z-score": 0.511}, {"sequence": "ACAGACAGGTGAGTTAAGGTAACTCAGCTGGACG", "PBM binding z-score": -0.352}, {"sequence": "CAAACTAGTTCAAAGGTCAAAGTCGAGCCAACCA", "PBM binding z-score": 3.58}, {"sequence": "ACTTACGGGTCAACGAGCTTATAGCACGCGTATA", "PBM binding z-score": 1.56}, {"sequence": "CCGACTGGGGCATAAGGTTAGCATAAGCCAGCCC", "PBM binding z-score": -0.721}, {"sequence": "CCGACTGGGGCATAAGGTTACCATGAGCCAGCCC", "PBM binding z-score": -0.562}, {"sequence": "ATATGTAGATTATCGGGTCATTCAGTTTGCGCAT", "PBM binding z-score": 1.21}, {"sequence": "GATACAGGGTCAAGGCCCGAGTACGCGTATTGAT", "PBM binding z-score": 2.42}, {"sequence": "ACTAGGAGGCCAAGTTTGGGTCACTCAAACAAAG", "PBM binding z-score": 0.0297}, {"sequence": "GCTCGGAGGACAACGTCAGAGCTTTGTCCGTAGA", "PBM binding z-score": 0.00939}, {"sequence": "TTAGCAAGGTGAAAGGTCGTTGATGCACGCCTTG", "PBM binding z-score": 0.67}, {"sequence": "ATCGAAATGTCGACGAGGTGAGTATACACCGTTT", "PBM binding z-score": -0.0108}, {"sequence": "CGTCCAAGGTGAGAGAGGTCAGTGAATGCCGAGT", "PBM binding z-score": 0.994}, {"sequence": "CCTGCTAGGTCAATCGTCAGCTAAAGCAGCTCGC", "PBM binding z-score": 1.78}, {"sequence": "GCTTGTAGGTCAAGGTTAAGAAAGACTAAGCTAA", "PBM binding z-score": 1.26}, {"sequence": "TCTGCTAGGTGAACGATGGTCAGCTAATCTGCTA", "PBM binding z-score": -0.282}, {"sequence": "CGAACTAGGTCATTGACTGGACAGTGAATAGTAA", "PBM binding z-score": 2.1}, {"sequence": "TCCTATAGGTAAAGGTGAAAGTCGAACGATATGA", "PBM binding z-score": 0.809}, {"sequence": "CCAGACAGGTGGGAAGGTAACTCAGCCTCGATTA", "PBM binding z-score": -0.499}, {"sequence": "CCTACTGGGCCATTCAGAGGTCATAGATCATATG", "PBM binding z-score": 0.411}]}]}
